Assay results published in PubChem BioAssay (NCI).
Values joined by “and” are separate entries in the source; they are usually repeats but may differ in a detail not shown here. Equal entries are not always repeated. The panel holds about 83,000 compounds, 20% with a hit somewhere; the sample as a whole holds those more often.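 Values shown are percent growth following 48 h exposure of cells in 96-well plates to a single concentration of compound; below 10 was considered active.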 Active and inactive are the calls of the source.

Test system: MDA-MB-468 breast
Assay: NCI-60 one-dose screen, 48 h (100 = growth as untreated, 0 = no growth, -100 = all killed)
Conditions: 10 µM unless noted

Row | SMILES | growth
1 | Cc1nn(-c2ccccc2)c2nc3c(nc12)C1=NCCN1C(c1ccc(Cl)cc1)N3 (stereo not given) | 48.2% (inactive)
2 | Clc1ccc(-c2nc(-c3cccs3)cn3ccnc23)cc1 | -11.1% (active)
3 | Nc1nc(=S)ss1 | 101% (inactive)
4 | CNC(=O)NCC1OC(n2cnc3c(NC(=O)Nc4ccccc4)ncnc32)C(O[Si](C)(C)C(C)(C)C)C1O[Si](C)(C)C(C)(C)C (stereo not given) | 35.8% (inactive)
5 | COc1ccccc1NC(=O)C1=C(C)NC(C)=C(C(=O)Nc2ccccc2OC)C1c1cccc([N+](=O)[O-])c1 | 74.3% (inactive)
6 | CC/C=C\C[C@H](O)C/C=C1/C(=O)C=C[C@@]1(C)C/C=C\CCCC(=O)OC | 105% (inactive)
7 | ClC/C=C/CSc1ncnc2nc[nH]c12 | 103% (inactive) and 127% (inactive)
8 | CC(=O)OCC(=O)O[C@@H]1C[C@]2(C(C)C)O[C@@]1(C)[C@@H]1CC[C@@H](C)[C@H]1[C@@H]2OC(=O)/C=C/c1ccccc1 | 83.7% (inactive)
9 | COc1ccc(-c2cc(-c3cccnc3)nc3sc(C(=O)Nc4ccccc4)c(N)c23)cc1OC | 80.8% (inactive)
10 | O=C1C[C@H](Sc2nc(-c3ccc(F)cc3)cc(C(F)(F)F)n2)[C@H]2CO[C@@H]1O2 | 71.4% (inactive)
11 | CC(C)c1ccc(C(C)C(=O)N(CC2=C(C(C)c3ccccn3)c3ccccc3C2)C(C)C)cc1 (stereo not given) | 24.9% (inactive)
12 | Cc1nc(S(=O)(=O)c2ccccc2)c(S(=O)(=O)Cc2ccc([N+](=O)[O-])cc2)o1 | 78.1% (inactive)
13 | COc1ccc(/C=C/C(c2cc(OC)c(OC)c(OC)c2)n2ccnc2)cc1O (stereo not given) | 40.6% (inactive)
14 | N#Cc1nc(-c2ccccc2)oc1S(=O)(=O)N1CCOCC1 | 71.2% (inactive)
15 | CCNC(=S)NNC(=O)c1cc2ccc1CCc1ccc(cc1)CC2 | 106% (inactive)
16 | Cc1c2ccncc2c(C)c2c1c1cc(CO)ccc1n2C | -46.1% (active)
17 | O=C(Cn1nc(-c2cccc3ccccc23)ccc1=O)NCc1cccc(Cl)c1 | 12.8% [50 µM] (inactive)
18 | CC(C)(C)[Si](C)(C)OC1[C@@H](O[Si](C)(C)C(C)(C)C)[C@@H](CNC(=O)NC(=O)NC(=O)CI)O[C@H]1n1cnc2c(NC(=O)Nc3ccccc3)ncnc21 (stereo not given in full) | 75.5% (inactive)
19 | NC(=O)c1c(NC(=O)c2ccc(C(F)(F)F)cc2)sc2c1CCC(=O)C2 | -30.7% (active)
20 | O=[N+]([O-])c1ccccc1NC1c2ccccc2Oc2ccccc21 | 30.6% (inactive)

Row | SMILES | growth
21 | C#CC(C)(O)[C@@H]1C[C@H](CC(=O)O)C1(C)C (stereo not given in full) | 114% (inactive)
22 | Nc1c(Br)cc(Br)cc1-c1n[nH]c(=O)[nH]c1=O | 104% (inactive)
23 | COc1ccc([C@H]2c3[nH]c4ccccc4c3C[C@H]3C(=O)N(C4CCN(Cc5c(Cl)cccc5Cl)CC4)CC(=O)N23)c(OC)c1 | 92.8% (inactive)
24 | O=c1oc2ccccc2c(Cl)c1Cl | 4.65% (active)
25 | CCN(CC)CCOC(=O)Nc1ccccc1Cl | 104% (inactive)
26 | CCCCCCCCCCCC1N=C(N)N=C(N)N1c1cccc(Br)c1 (stereo not given) | -92.7% (active)
27 | Cc1cc[n+](CCCC[n+]2ccc(C)cc2)cc1 | 99% (inactive)
28 | CCCCCc1ccc(S(=O)(=O)Nc2cccc(-c3csc(NC(=O)CCCCCN4CCN(CCO)CC4)n3)c2)cc1 | 85% (inactive)
29 | Cn1c(=O)c2c(ncn2CCC(=O)Nc2ccc(F)cc2)n(C)c1=O | 106% (inactive)
30 | CSc1nc2sc3cc(Cl)ccc3n2c(=N)c1C#N | -45% (active)
31 | O=C(NCCOCCOCCNc1cccc2c1C(=O)N(C1CCCNC1=O)C2=O)c1cc2c(o1)C(=O)c1ccccc1C2=O (stereo not given) | -36.6% (active)
32 | O=C1C=C[C@]2(C[C@@H](c3cccc(C(F)(F)F)c3)O[C@@H](c3cccc(C(F)(F)F)c3)O2)O1 | -48.8% (active)
33 | O=C(Nc1ccccc1)Nc1cccc(Oc2nnc(Cl)c3ccccc23)c1 | 0.467% (active)
34 | COc1ccc(COc2cc3oc(=O)c4cc(C(C)O)ccc4c3cc2OC)cc1 (stereo not given) | 41% (inactive)
35 | CC(=O)Nc1c(C(=O)Nc2ccccc2)sc2nc3c(cc12)C(OC(C)=O)CCC3 (stereo not given) | 90.5% (inactive)
36 | C=C(C)[C@@H]1CC[C@]2(C(=O)OC)CC[C@]3(C)[C@H](CC[C@@H]4[C@@]5(C)C/C(=C/NC(N)=S)C(=O)C(C)(C)[C@@H]5CC[C@]43C)[C@@H]12 | 103% (inactive)
37 | CO[C@H]1/C=C/C=C/C=C/C[C@H](OC(=O)[C@@H](C)NC(=O)C2CCCCC2)[C@H](C)[C@@H](O)/C(C)=C\CCC2=CC(=O)C=C(NC(=O)C1)C2=O | -40.9% (active)
38 | CCn1cc(CNc2ccc(C(=O)Nc3cc4cc(OC)c(OC)cc4c(C)n3)cc2)c(C)n1 | 23.2% (inactive)
39 | COC1=C(c2ccccc2)C(=O)C(OC)=C(c2ccccc2)C1=O | 43% (inactive)
40 | Cc1ccc2nc(NC(=O)CSc3nc(Cl)c(C#N)c(-c4ccccc4)n3)sc2c1 | 87.5% (inactive)
